In PubChem BioAssay AID1159580 (chemical genetic matrix, 2015):
The campaign covered roughly 5,500 compounds. About 2,000 (36%) were called active. Another 18% or so got no clear call; they are omitted. No stated cut-off is given here; in the data, active means normalized growth mostly below about 0.91 (no sharp cut-off); inconclusive means no clear call, values can overlap the other calls; inactive means mostly above about 0.92. This is one part of the list.

Test: chemical genetic growth profiling, strain panel (AID 1159580);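 further: tested at 20 µM; growth read once vehicle control cultures reached saturation at 30 °C; 1 = growth at the plate median or of vehicle wells; lower values mean less growth of the strain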
Conditions: S. cerevisiae deletion strains, growth OD
[1] = locus YAL013W, strain DEP1, active compounds read low
[2] = locus YBR229C, strain ROT2, active compounds read low
[3] = locus YCL061C, strain MRC1, active compounds read low
[4] = locus YDL101C, strain DUN1, active compounds read low
[5] = locus YDR150W, strain NUM1, active compounds read low
[6] = locus YEL061C, strain CIN8, active compounds read low
[7] = locus YGR078C, strain PAC10, active compounds read low
[8] = locus YHR030C, strain SLT2, active compounds read low
[9] = locus YHR087W, strain rtc3, active compounds read low
[10] = locus YJR043C, strain POL32, active compounds read low
[11] = locus YJR075W, strain HOC1, active compounds read low
[12] = locus YLR039C, strain RIC1, active compounds read low
[13] = locus YLR058C, strain SHM2 (second series), active compounds read low
[14] = locus YLR085C, strain ARP6, active compounds read low
[15] = locus YLR262C, strain YPT6, active compounds read low
[16] = locus YML094W, strain GIM5, active compounds read low
[17] = locus YMR219W, strain ESC1, active compounds read low
[18] = locus YMR263W, strain SAP30, active compounds read low
[19] = locus YNL153C, strain GIM3, active compounds read low
[20] = locus YNL298W, strain CLA4 (second series), active compounds read low
[21] = locus YNL322C, strain KRE1, active compounds read low
[22] = locus YNR030W, strain Alg12, active compounds read low
[23] = locus YPL055C, strain LGE1, active compounds read low
[24] = locus YPL241C, strain CIN2, active compounds read low
[25] = locus YPR135W, strain CTF4, active compounds read low

Measured: normalized growth

ON(Cc1c(F)cccc1Cl)Cc1c(F)cccc1Cl
inactive: [1] 0.985 | [2] 1.01 | [3] 0.997 | [4] 0.978 | [5] 0.951 | [6] 1.02 | [7] 0.979 | [8] 0.989 | [9] 0.986 | [10] 1.01 | [11] 0.986 | [12] 0.816 | [13] 1 | [14] 0.987 | [15] 0.829 | [16] 1.01 | [17] 0.988 | [18] 0.992 | [19] 0.976 | [20] 1.01 | [21] 0.987 | [22] 0.993 | locus YOL006C, strain TOP1, active compounds read low 0.966 | [23] 1.02 | [24] 1 | [25] 0.852

Fc1cccc(Cl)c1Cn1nnc(N2CCCCC2)n1
inactive: [1] 0.973 | [2] 0.96 | [3] 0.977 | [4] 0.992 | [5] 1.01 | [6] 0.966 | [7] 0.946 | [9] 0.941 | locus YJL187C, strain SWE1, active compounds read low 0.969 | [10] 0.982 | [11] 0.914 | [12] 0.851 | [13] 0.969 | [15] 0.881 | [16] 0.918 | [17] 0.962 | [18] 0.976 | locus YMR307W, strain GAS1, active compounds read low 0.825 | [19] 0.962 | [20] 0.984 | [21] 0.961 | [22] 0.926 | [23] 0.959 | [24] 0.909
active: [8] 0.444 | [14] 0.762 | [25] 0.534

COc1ccccc1NC(=O)Nc1nn(C)c2cccc(OC)c12
active: [8] 0.637 | locus YLR113W, strain HOG1, active compounds read low 0.599 | locus YLR403W, strain SFP1, active compounds read low 0.649 | locus YPL256C, strain CLN2, active compounds read low 0.73
inactive: locus YAR019C, strain CDC15, active compounds read low 0.917 | locus YBL105C, strain PKC1, active compounds read low 0.918 | locus YBR135W, strain CKS1, active compounds read low 0.933 | locus YBR136W, strain MEC1, active compounds read low 0.919 | locus YBR160W, strain CDC28, active compounds read low 0.932 | locus YDL017W, strain CDC7, active compounds read low 0.924 | locus YDL028C, strain MPS1, active compounds read low 0.938 | [4] 0.951 | locus YDL108W, strain KIN28, active compounds read low 0.924 | locus YDL132W, strain cdc53, active compounds read low 0.925 | locus YDL214C, strain PRR2, active compounds read low 0.843 | locus YDR052C, strain DBF4, active compounds read low 0.94 | locus YDR054C, strain cdc34, active compounds read low 0.879 | locus YDR226W, strain ADK1, active compounds read low 0.938 | locus YDR477W, strain SNF1, active compounds read low 0.781 | locus YER123W, strain YCK3, active compounds read low 0.811 | locus YER133W, strain GLC7, active compounds read low 0.731 | locus YFL009W, strain cdc4, active compounds read low 0.94 | locus YFL029C, strain CAK1, active compounds read low 0.914 | locus YFR003C, strain YPI1, active compounds read low 0.924 | locus YFR019W, strain FAB1, active compounds read low 0.907 | locus YFR028C, strain CDC14, active compounds read low 0.93 | locus YGR040W, strain KSS1, active compounds read low 0.766 | locus YGR052W, strain FMP48, active compounds read low 0.845 | locus YGR092W, strain DBF2, active compounds read low 0.81 | locus YHR079C, strain IRE1, active compounds read low 0.815 | locus YHR082C, strain KSP1, active compounds read low 0.843 | locus YHR205W, strain SCH9, active compounds read low 0.835 | locus YIL147C, strain SLN1, active compounds read low 0.935 | locus YJL095W, strain BCK1, active compounds read low 0.687 | locus YJL128C, strain PBS2, active compounds read low 0.953 | locus YJL157C, strain FAR1, active compounds read low 0.816 | locus YJR016C, strain ILV3, active compounds read low 0.928 | locus YJR066W, strain TOR1 (second series), active compounds read low 0.794 | locus YJR066W, strain TOR1, active compounds read low 0.775 | locus YKL048C, strain ELM1, active compounds read low 0.93 | locus YKL067W, strain YNK1, active compounds read low 0.866 | locus YKL101W, strain HSL1, active compounds read low 0.855 | locus YKL193C, strain SDS22, active compounds read low 0.914 | locus YKL203C, strain TOR2, active compounds read low 0.776 | locus YLR133W, strain CKI1, active compounds read low 0.818 | locus YML070W, strain DAK1, active compounds read low 0.824 | locus YMR001C, strain CDC5, active compounds read low 0.902 | locus YMR205C, strain PFK2 (second series), active compounds read low 0.863 | locus YMR277W, strain FCP1, active compounds read low 0.918 | locus YNL006W, strain LST8, active compounds read low 0.933 | locus YNL020C, strain ARK1, active compounds read low 0.818 | locus YNL161W, strain CBK1, active compounds read low 0.929 | locus YNL183C, strain NPR1, active compounds read low 0.745 | locus YNL207W, strain RIO2, active compounds read low 0.91 | locus YNL222W, strain SSU72, active compounds read low 0.929 | locus YNL307C, strain MCK1 (second series), active compounds read low 0.827 | locus YOL078W, strain AVO1, active compounds read low 0.914 | locus YOL136C, strain PFK27, active compounds read low 0.81 | locus YOR061W, strain CKA2, active compounds read low 0.866 | locus YOR119C, strain RIO1, active compounds read low 0.8 | locus YOR231W, strain MKK1, active compounds read low 0.734 | locus YOR329C, strain SCD5, active compounds read low 0.933 | locus YPL031C, strain PHO85, active compounds read low 0.724 | locus YPL153C, strain RAD53, active compounds read low 0.742 | locus YPL204W, strain HRR25, active compounds read low 0.719 | locus YPL209C, strain IPL1, active compounds read low 0.943 | locus YPR025C, strain CCL1, active compounds read low 0.926 | locus YPR106W, strain ISR1, active compounds read low 0.916 | locus YPR111W, strain DBF20, active compounds read low 0.919 | strain NNK1, active compounds read low 0.908 | strain TSCII, active compounds read low 0.915

COc1ccccc1NC(=O)N1CCCN(C(=O)c2cccs2)CC1
inactive: [1] 1.01 | [2] 1.02 | [3] 1.02 | [4] 1.03 | locus YDL134C, strain PPH21, active compounds read low 1.01 | [5] 1.05 | [6] 0.994 | [7] 1.01 | locus YGR229C, strain SMI1, active compounds read low 1.01 | [8] 1.03 | [9] 0.986 | [10] 1.02 | [11] 1.02 | locus YKL190W, strain CNB1, active compounds read low 1.01 | [12] 1.05 | [13] 1 | [14] 1.03 | [15] 1.02 | [16] 1.02 | [17] 1.01 | [18] 1.04 | [19] 1.01 | [20] 1.04 | [21] 1.01 | [22] 1.02 | [23] 1.01 | [24] 1.05 | [25] 1.04
